Test results from PubChem BioAssay (Tox21).
Records with an inconclusive call do not appear. The source made the active and inactive calls. Unless noted, calls come from the whole dose curve; as a rule, active = well fitted curve in the direction sought with a large enough effect in the repeat runs; inconclusive = weak or mixed curves; inactive = no such curve, though single readings can be large; an effect the other way counts as inactive or inconclusive.

Assays:
[1] = qHTS assay for small molecules that induce genotoxicity in human embryonic kidney cells expressing luciferase-tagged ATAD5 (AID 651632); note: nearly all actives have a fitted effect of over 15% in size
Summary of the method: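 Luminescent reporter readout, HEK293T ATAD5-luc line: 16 hr drug exposure (37C, 5% CO2) followed by Amplite, 30 min RT.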

[2] = qHTS assay for small molecule agonists of the p53 signaling pathway - cell viability (AID 651633; calls by dose curve;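 note: p53RE-bla HCT reporter cells with a stable beta-lactamase p53 reporter; series mostly up to about 83 µM; nearly all actives have a fitted effect of over 30% in size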)
Summary of the method: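 Viability counter-read: CellTiter-Glo luminescence (30 min, room temperature) in the same p53RE-bla plates. These plates had been exposed to compounds for 16 h at 37 C.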

[3] = qHTS assay for small molecules that induce genotoxicity in human embryonic kidney cells expressing luciferase-tagged ATAD5 - cell viability (AID 651634; calls by dose curve; note: nearly all actives have a fitted effect of over 25% in size)
Summary of the method: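 Viability read: CellTiter-Fluor fluorescence, 30 min at 37C. Cells: HEK293T, luciferase-tagged ATAD5. Exposure: 15.5 hr, 37C, 5% CO2, compound or DMSO vehicle.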

[4] = qHTS assay for small molecule disruptors of the mitochondrial membrane potential - cell viability (AID 720634; calls by dose curve;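 note: human HepG2 liver cancer cells; series mostly up to about 83 µM; nearly all actives have a fitted effect of over 20% in size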)
Summary of the method: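 HepG2, 1 hr compound, 37 C. ATP luminescence via CellTiter-Glo, 30 min RT, same well as m-MPI.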

[5] = qHTS assay to test for compound auto fluorescence at 590 nm (red) in HepG2 cells (AID 720674)
Summary of the method: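 We screened compounds on adherent HepG2 cells, incubating them for an hour at 37 C in 5% CO2 before reading emission at 590 nm under 540 nm excitation; values reflect equivalence to Rose Bengal sodium fluorescence.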

[6] = qHTS assay to test for compound auto fluorescence at 535 nm (green) in HepG2 cells (AID 720675)
[7] = qHTS assay to test for compound auto fluorescence at 460 nm (blue) in HEK293 cells (AID 720678)
Summary of the method: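 Triamterene serves as the blue fluorophore standard. Compound signal at 405/460 nm is read in HEK293 wells (2,000 cells, 10% dialyzed FBS) after overnight treatment at 37C.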

[8] = qHTS assay to test for compound auto fluorescence at 590 nm (red) in HEK293 cells (AID 720679)
Summary of the method: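 We plated HEK293 cells in 10% dialyzed FBS medium, let them adhere for 4-5 hr, then added 23 nL compound. Overnight at 37C and 5% CO2 preceded fluorescence measurement at 540/590nm.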

[9] = qHTS assay to test for compound auto fluorescence at 535 nm (green) in HEK293 cells (AID 720680)
[10] = qHTS assay to test for compound auto fluorescence at 460 nm (blue) in HEK293 cell free culture (AID 720681)
Summary of the method: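 Blue fluorescence (Ex 405/Em 460 nm, triamterene-equivalent) was read immediately after pin transfer of compound or DMSO into medium (DMEM, 10% FBS) without cells.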

[11] = qHTS assay to test for compound auto fluorescence at 535 nm (green) in HEK293 cell free culture (AID 720682)
Summary of the method: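 Each library compound, or DMSO control, is added by pintool to medium alone, comprising DMEM and 10% FBS. Emission at 535 nm following 485 nm excitation is quantified against fluorescein.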

[12] = qHTS assay to test for compound auto fluorescence at 590 nm (red) in HEK293 cell free culture (AID 720683)
Summary of the method: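 Red-channel autofluorescence of compounds in culture medium (DMEM, 10% FBS), no cells, measured at 540/590 nm. Rose Bengal sodium is the reference fluorophore for equivalence.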

[13] = qHTS assay to test for compound auto fluorescence at 590 nm (red) in HepG2 cell free culture (AID 720684)
Summary of the method: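 Steps: dispense MEM/10% FBS medium, no cells; pin compound or DMSO vehicle; read red channel, Ex/Em 540/590 nm. Output given as Rose Bengal sodium equivalents.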

[14] = qHTS assay to test for compound auto fluorescence at 460 nm (blue) in HepG2 cell free culture (AID 720685)
Summary of the method: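 Compound (23 nL) or DMSO pinned into cell-free MEM with 10% FBS; blue fluorescence read at 405/460 nm excitation/emission, expressed as auto-fluorescence equivalency to triamterene.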

[15] = qHTS assay to test for compound auto fluorescence at 535 nm (green) in HepG2 cell free culture (AID 720686)
[16] = qHTS assay to test for compound auto fluorescence at 460 nm (blue) in HepG2 cells (AID 720687)
Summary of the method: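 Blue-channel autofluorescence (Ex/Em 405/460 nm, triamterene-equivalent) was measured after 1 hr compound exposure at 37 C, 5% CO2. Cells were HepG2, plated overnight at 37 C in MEM plus 10% FBS.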

[17] = target: Glucocorticoid receptor (Homo sapiens) (UniProt P04150); experiment: qHTS assay to identify small molecule agonists of the glucocorticoid receptor (GR) signaling pathway (AID 720691; active = well fitted activation curve with a large enough effect in the signal ratio in the repeat runs, not every such curve was filed as active; the % refers to the signal ratio)
Summary of the method: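 qHTS in GR-bla HeLa cells: 4 h settling at 37 C/5% CO2, 18 h compound incubation at 37 C, 2 h LiveBLAzer B/G FRET substrate at room temperature, fluorescence intensity measured.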

[18] = target: Glucocorticoid receptor (Homo sapiens) (UniProt P04150); experiment: qHTS assay to identify small molecule antagonists of the glucocorticoid receptor (GR) signaling pathway (AID 720692; active = well fitted inhibition curve with a large enough effect in the signal ratio in the repeat runs, not every such curve was filed as active; the % refers to the signal ratio)
Summary of the method: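 Inhibition of glucocorticoid signalling is measured in HeLa cells with a GRE-controlled beta-lactamase reporter; cells are co-treated with compound and 5 nM dexamethasone (final) for 18 h before FRET substrate readout.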

[19] = qHTS assay for small molecule disruptors of the mitochondrial membrane potential (AID 720635); note: potency is the fitted concentration of half-maximal effect
Summary of the method: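 Mitochondrial membrane potential tracked with Mito-MPS dye, red aggregates (ex 540/em 590 nm) against green monomers (ex 490/em 535 nm). Compound treatment 1 hr at 37C, dye 30 min in HepG2.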

Measured: Potency

Sequence of Glucocorticoid receptor (Homo sapiens) (P04150 whole entry, looked up): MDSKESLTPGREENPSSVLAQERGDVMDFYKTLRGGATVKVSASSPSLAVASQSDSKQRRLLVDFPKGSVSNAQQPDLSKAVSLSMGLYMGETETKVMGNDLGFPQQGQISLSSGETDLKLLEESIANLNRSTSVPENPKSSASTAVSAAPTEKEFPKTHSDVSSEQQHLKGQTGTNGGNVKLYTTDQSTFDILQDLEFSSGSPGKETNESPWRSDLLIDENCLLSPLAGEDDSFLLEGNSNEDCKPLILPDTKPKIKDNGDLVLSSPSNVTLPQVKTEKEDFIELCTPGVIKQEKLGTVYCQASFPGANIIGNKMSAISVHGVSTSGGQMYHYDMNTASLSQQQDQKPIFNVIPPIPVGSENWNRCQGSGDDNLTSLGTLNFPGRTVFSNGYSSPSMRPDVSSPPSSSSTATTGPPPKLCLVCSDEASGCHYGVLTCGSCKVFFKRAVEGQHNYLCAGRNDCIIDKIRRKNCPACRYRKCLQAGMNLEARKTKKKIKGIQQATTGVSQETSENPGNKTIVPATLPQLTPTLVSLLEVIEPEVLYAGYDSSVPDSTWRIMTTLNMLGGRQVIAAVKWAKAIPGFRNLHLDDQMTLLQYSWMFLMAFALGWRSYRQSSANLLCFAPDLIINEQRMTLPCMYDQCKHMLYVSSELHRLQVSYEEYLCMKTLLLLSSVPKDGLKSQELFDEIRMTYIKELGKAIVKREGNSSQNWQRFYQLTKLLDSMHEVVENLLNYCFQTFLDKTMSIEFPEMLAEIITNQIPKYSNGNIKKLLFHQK

CCCCC(CC)C(=O)OC(C)C (centres undefined)
not listed: [19]
inactive: all other assays above

CCC(C)(CCC(C)C)C(=O)[O-].CCC(C)(CCC(C)C)C(=O)[O-].[Zn+2] (centres undefined)
not listed: [17] | [18] | [19]
inactive: all other assays above

C[N+](C)(C)CC(O)CCl (centres undefined)
not listed: [4] | [17] | [19]
inactive: all other assays above

CCC(=O)OCCC(C)CCC=C(C)C (centres undefined)
not listed: [17] | [18] | [19]
inactive: all other assays above

CC(=O)OCCCc1ccccc1
not listed: [4] | [9] | [17] | [18]
inactive: all other assays above

Cc1c(C(C)C)c(=O)n(-c2ccccc2)n1C
not listed: [17] | [18] | [19]
inactive: all other assays above

C[CH2][Ge]([Cl])([CH2]C)[CH2]C
not listed: [4] | [17] | [18] | [19]
inactive: all other assays above

CC(C)CCO
not listed: [9] | [17] | [18] | [19]
inactive: all other assays above

CC(C)CCCCCCOC(=O)C1CCCCC1C(=O)OCCCCCCC(C)C (centres undefined)
not listed: [19]
inactive: all other assays above

CCCCCCCCCCCCOC(C)=O
not listed: [4] | [17] | [18]
inactive: all other assays above

C=C(C)C(=O)OCCCCCCOC(=O)C(=C)C
not listed: [4] | [9] | [17] | [18]
inactive: all other assays above

O=[Si]=O
not listed: [3] | [17]
inactive: all other assays above

C=CCOc1c(Br)cc(Br)cc1Br
not listed: [4] | [9] | [18] | [19]
inactive: all other assays above

CC(=O)OC(C)c1ccccc1 (centres undefined)
not listed: [3] | [17]
inactive: all other assays above

CO/N=C(/C(=O)N[C@@H]1C(=O)N2C(C(=O)O)=C(Cn3nnc(C)n3)CS[C@H]12)c1csc(N)n1
not listed: [2]
inactive: all other assays above

CCCCC[Si](OCC)(OCC)OCC
active: [19] 48.6 µM
not listed: [3] | [4] | [18]
inactive: all other assays above
